HCV inh: blocks hepatitis C virus. Huh7.5.1 HCVcc-Cre infection, luciferase reporter, 44 h. Potency, µM (doses to about 41.8 µM), without a hit: at the highest dose activity change, negative = inhibition, hits mostly inhibitors. 3.4% of 340,000 active; active means well fitted inhibition curve with a large enough effect; inconclusive means small, poorly fitted or top-dose-only effect, or another doubt; inactive means no such curve, though single readings can be large or run the other way; further: potency means the concentration at half of the fitted maximal effect; on the % scale 0 is the no-effect control and ±100 the full control effect
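Cells (1,000/well) were plated 4 h before compound, then infected with HCVcc-Cre virus (~0.5 moi). After 44 h further culture, infection was read as luciferase luminescence following a 15 min substrate incubation at room temperature.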
Marburg entry inh: blocks Marburg virus binding to or entry into cells; Potency, µM (highest dose often 37.8 µM), without a hit: top-dose activity change, negative = inhibition, most hits filed as inhibitors; AID 540276; Marburg virus pseudotyped entry inhibition, cell reporter; 1.8% of 300,000 active; calls by dose curve; tested in HEK293 cells; further: potency means the concentration at half of the fitted maximal effect; on the % scale 0 is the no-effect control and ±100 the full control effect
Lassa entry inh: blocks Lassa virus binding to or entry into cells | Potency, µM (doses to about 37.9 µM), without a hit: top-dose activity change, negative = inhibition, usual class: inhibitors | Lassa virus pseudotype entry inhibition, cell reporter | 1.2% of 300,000 active; calls by dose curve; tested in HEK293 cells; further: potency means the concentration at half of the fitted maximal effect; on the % scale 0 is the no-effect control and ±100 the full control effect; nearly all actives have a fitted effect of over 50% in size
HCMV inh: inhibitors of human cytomegalovirus | HFF cells, HCMV-luciferase reporter, 72 h; active compounds read low | activity change, negative = inhibition, % at 57.5 µM | 4.5% of 410,000 active | AID 1259415; in the data active means activity change below about -60%; inconclusive means no clear call, values can overlap the other calls; inactive means above about -39%; further: on the % scale 0 is the no-effect control and ±100 the full control effect
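Two-dose cell screen: HFF monolayers treated with compounds and infected with luciferase-expressing HCMV at 1 PFU/cell, 72 h at 37C, then lysed for luciferase measurement.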
FMDV antiviral: antivirals against foot and mouth disease virus; AID 1159524; 1.2% of 410,000 active; Potency, µM (top dose mostly 57.9 µM), for the others: top-dose activity change, negative = inhibition, most hits filed as inhibitors; FMDV antiviral cell-based qHTS; calls by dose curve; tested in HEK293T cells; further: read-out not given here; potency means the concentration at half of the fitted maximal effect; on the % scale 0 is the no-effect control and ±100 the full control effect; nearly all actives have a fitted effect of over 45% in size
SARS PLpro yeast: inhibitors of SARS-CoV papain-like protease in yeast. S. cerevisiae expressing SARS-CoV PLpro, growth rescue. Potency, µM (doses to about 32.9 µM), for inactives: top-dose activity, positive = growth rescue, usual class: activators. 0.19% of 330,000 active; calls by dose curve; further: potency means the concentration at half of the fitted maximal effect; 0% is about no effect; nearly all actives have a fitted effect of over 55% in size
* = called active by the depositor; u = inconclusive; x = not tested or not shown; [ ] = another dose, or the depositor's remark. In the library only some 8% were active in any assay of this set; here they are far more common.

SMILES | HCV inh | Marburg entry inh | Lassa entry inh | HCMV inh | FMDV antiviral | SARS PLpro yeast
O=C1[C@H]2[C@H]3[C@H](O)[C@H](O)C/C(=N\OC[C@@H](O)COCc4ccco4)[C@@H]3CC[C@H]2C(=O)N1C[C@@H]1CCCO1 | x | 4%[14.2 µM] | x | x | x | x
COc1ccc(Cn2c(C(=O)O)c(CNCCc3cccs3)c3ccc(C)cc32)cc1 | x | x | -23%[46.1 µM] | -5 | -4% | x
COc1ccc(C(=O)Nc2oc(-c3ccccc3)c(-c3ccccc3)c2C#N)cc1 | 10µM* | u | u | u | -18% | 3%
COC(=O)[C@@]1(Cc2ccc(OC)cc2)[C@@H]2C(=CC(=O)[C@H]2CC(=O)C(=O)N(C)C)CN1C(=O)c1ccccc1 | 13µM* | u | u | -80* | 25µM* | 3%
COc1ccc(-c2cn3nc(N4CCC(C(=O)Nc5ccc(C)cc5)CC4)sc3n2)cc1 | x | x | 12%[46.1 µM] | 0 | 0% | x
Cc1cnc(NC(=O)Nc2ccc(Cl)cc2)s1 | u | x | x | -104* | 31% | -5%
O=C(c1c[nH]cc1-c1ccccc1)c1cccc2ccccc12 | -26% | 12µM* | -16% | 6 | -21% | -4%
O=C(c1ccc2c(=O)n(-c3ccccc3)c(=S)[nH]c2c1)N1CCN(c2ccccc2)CC1 | 11µM* | x | x | 18 | u | -2%
CCOC(=O)c1c(-c2ccc(OC)cc2)csc1NC(=O)C1CCCO1 (stereo not given) | u | -25% | u | u | u | -2%
C=C(C)C(=O)OC1(C(F)(F)F)Oc2cc(C)ccc2NC1=O (stereo not given) | 8% | u | -20% | -95* | -29% | -35%
Clc1ccc(NCc2nnc3n2CCCCC3)cc1 | 6% | -8% | 3% | -99* | -15% | 5%
CCCCNc1nc2c(S(=O)(=O)c3ccc(C)cc3)nnn2c2ccsc12 | x | x | 8%[46.1 µM] | 17 | 1% | x
O=C(COc1ccc(-n2ccnc2)cc1)Nc1cccc(F)c1 | -26% | x | x | u | -22% | -1%
CCn1c(SCC(=O)N2CCc3ccccc32)nnc1-c1c[nH]c2ccccc12 | -8% | u | u | u | 32µM* | 1%
Cc1cc(-n2c(C)cc(C(=O)CSc3nncn3C(C)C)c2C)no1 | 6% | -2% | 2% | -97* | 9% | -2%
COc1cc(OC)c2c(=O)c(OC)c(-c3ccc(OC)c(OC)c3)oc2c1 | 1.1µM* | x | x | x | 5% | 14%
CCc1cc2c(cc3c(=O)n(CC(=O)NC4CCC(C)CC4)nc(CC)n32)s1 (stereo not given) | x | u | x | 90 | 38% | x
Cn1c(=O)n(Cc2ccccc2Br)c2ccccc21 | -12% | u | x | -62* | -15% | 1%
CCOc1cc(C=O)ccc1OCC(=O)NC(C)(C)C | -7% | 9% | -4% | 5 | -10% | 0%
CC(=O)c1cnn(-c2nc3c(C)cccc3s2)c1C | 4% | 0% | u | -99* | 40% | -4%
CCOC(=O)c1c(C)oc2ncnc(N3CCN(c4ccccc4F)CC3)c12 | x | x | u | -15 | 32µM* | x
Cc1occc1-c1nnc(SCC(=O)c2ccc3c(c2)OCCO3)n1CC1CCCO1 (stereo not given) | 1% | x | x | -19 | -19% | 0%
O=C(Cc1ccc(Cl)cc1)NC(=S)Nc1ccccc1N1CCOCC1 | u | u | -10% | 6 | -8% | -20%
Cc1ccc(CNC(=O)CN(C)S(=O)(=O)c2ccc3c(c2)c(=O)n(C)c(=O)n3C)cc1 | x | -19%[46.1 µM] | 0%[46.1 µM] | -29 | 3% | x
O=C(c1cc(COc2ccc3ncccc3c2)on1)N1CCCCCC1 | u | u | -23%[46.1 µM] | -37 | -6% | 0%
SMILES | HCV inh | Marburg entry inh | Lassa entry inh | HCMV inh | FMDV antiviral | SARS PLpro yeast
C[C@]12CC[C@@H]3c4ccc(O)cc4CC[C@H]3[C@@H]1CCC2=O | -8%[8.37 µM] | u | u | 47 | -16% | -5%
O=C(COc1ccc(Cl)cc1)Nc1ccc(C(=O)NCc2cccnc2)cc1 | 13µM* | -27% | -22% | x | 14µM* | 3%
COc1ccc(NC(=O)[C@@H](NC(=O)c2ccccc2)C(C)C)cc1S(=O)(=O)N1CCCCC1 | -8% | 0.11µM* | -2% | 6 | -5% | -6%
Cc1ccc(NC(=O)C(=O)NCC(c2ccc3c(c2)OCO3)N2CCOCC2)cc1C (stereo not given) | x | x | u | -3 | -18% | x
CCS(=O)(=O)c1nc(S(=O)(=O)c2ccc(C)cc2)c(N2CCN(C)CC2)s1 | -10% | x | x | -34 | 4% | -4%
Cc1ccc(NC(=O)C(=O)NCCCN2CCOCC2)cc1C | x | -1%[46.1 µM] | u | 31 | -20% | x
CCC(CO)Oc1cc(NCc2cc(C)cc(C)c2)c2ncn(C(C)C)c2c1 (stereo not given) | 1.6µM* | x | x | 7 | -2% | 7%
CCOC(=O)c1cnc(-n2nc(C)cc2C)nc1NNc1cc(-c2ccccc2)nc(C)n1 | -23% | -7% | -1% | x | x | -3%
COc1ccc(-c2nn(C)c3sc(C(=O)Nc4cccc(F)c4)cc23)cc1OC | x | x | u | -85* | u | x
Cc1coc2c(C)c3oc(=O)c(CCC(=O)N4CCCCC4)c(C)c3cc12 | x | 2%[46.1 µM] | -9%[46.1 µM] | -20 | -17% | x
COc1ccc2nc(NC(=O)Nc3cccc4ccccc34)sc2c1 | -27% | -10% | -13% | -76* | 35% | -1%
CC(C)(C)c1cc(CP(=O)(c2ccccc2)c2ccccc2)cc(C(C)(C)C)c1O | 16µM* | x | x | -14 | u | -12%
CC[C@]12c3[nH]c4ccccc4c3CCN1C(=O)C(CC(=O)NCc1ccco1)C[C@@H]2C(=O)N1CCN(C(=O)C2CC2)CC1 (stereo not given in full) | 0.79µM* | x | x | 34 | 1% | 0%
O=[N+]([O-])c1ccc(NN=C2CC3CCC2C3)c([N+](=O)[O-])c1 (stereo not given) | x | x | x | 11 | 0% | x
CCCS(=O)(=O)N1CC(=O)N(c2ccccc2F)C(C)(C(=O)NC2CCCCCC2)C1 (stereo not given) | x | x | 3%[46.1 µM] | 0 | 17% | x
COc1ccccc1N1CCN(C(=O)c2cnn(-c3ccc(C)c(C)c3)c2C2CCN(C(=O)OC(C)(C)C)CC2)CC1 | x | x | u | 0 | -26% | x
CCOC(=O)c1ccc(N2C(=O)c3n[nH]c(-c4ccco4)c3C2c2ccc(F)cc2)cc1 (stereo not given) | x | u | u | -89* | u | x
CC1=C(C(=O)Nc2cccc(C(F)(F)F)c2)C(c2ccccc2)n2ncnc2N1 (stereo not given) | x | x | 4%[46.1 µM] | 1 | -12% | x
COc1ccc([N+](=O)[O-])cc1NCc1cccc([N+](=O)[O-])c1 | 4µM* | 1%[46.1 µM] | u | -3 | -11% | -2%
COCC1CCCN(Cc2ccc3c(c2)CN(C(=O)c2cn4ccc(C)cc4n2)CCO3)C1 (stereo not given) | x | x | x | x | -4% | x
O=S(=O)(CCc1nc2ccccc2[nH]1)c1ccc(Cl)cc1 | 2% | -9% | 2% | -61* | -6% | 1%
O=S(=O)(CC(CN1CCCCC1)N1CCCCC1)c1ccc2ccccc2c1 (stereo not given) | 25% | 3.5µM* | u | -73* | u | 0%
